Experimental data as given in PubChem BioAssay (NCATS).
Results filed as inconclusive are left out. Values without a mark were called inactive. Calls follow the shape of the dose curve; as a rule, active = well fitted cell-killing curve with a large enough effect; inconclusive = small, poorly fitted or top-dose-only effect; inactive = flat fitted curve, though single readings scatter.

Assay: Cell Viability - SH-SY5Y (AID 544);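 also: 0% = DMSO alone and -100% = 100 µM tamoxifen; nearly all actives have a fitted effect of over 55% in size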
Details: SH-SY5Y neuroblastoma cell viability; viability change, negative = cytotoxic: at 92.2 µM (top of the series)
Description: NIH Chemical Genomics Center [NCGC]
NIH Molecular Libraries Screening Centers Network [MLSCN]
National Institutes of Environmental Health Sciences [NIEHS]
National Toxicology Program [NTP]
We have developed a 1536-well cell-based assay for quantitative high throughput screening (qHTS) against a number of cell lines to determine in vitro cytotoxicity of small molecules. This particular assay uses the SH-SY5Y cell line which is derived from human neuroblastoma.
NCGC Assay Protocol Summary:
The CellTiter-Glo luminescent cell viability assay (Promega) is a homogeneous method to measure the number of viable cells in culture. The end point readout of this assay is based on quantitation of intracellular ATP, an indicator of metabolic activity, using the luciferase reaction. Luciferase catalyzes the oxidation of beetle Luciferin to oxyluciferin and light in the presence of ATP. The luminescent signal is proportional to amount of ATP present.
Using the CellTiter-Glo luminescent cell viability assay, the amount of cellular ATP was measured in the SH-SY5Y cell line with complete culture medium following compound treatment for 40 hours. The assay was performed in opaque white Kalypsys 1536-well plates. In the screen, tamoxifen and doxorubicin were used as positive controls. Library compounds were measured for their ability to cause acute toxicity in the cell line, as reflected by a decrease in intracellular ATP levels, in a concentration-dependent manner. […] AC50 values were determined from concentration-response data modeled with the standard Hill equation.
qHTS protocol for CellTiter Glo SH-SY5Y cellular assay
[Step] [Parameter] [Value] [Description]
1. Reagent; 5 uL; 1500 SH-SY5Y cells/well
2. Time; 5 hr; 37 °C incubation
4. Controls; 23 nL; Tamoxifen 0.34 uM to 100 uM & Doxorubicin 0.02 nM to 100 uM
5. Time; 40 hr; 37 °C incubation
6. Reagent; 5 uL; CellTiter Glo reagent
7. Time; 20 min; Room Temperature
8. Detection; Luminescence; Viewlux plate reader
Keywords: cell viability, cytotoxicity, SH-SY5Y cell line, luminescence, NTPHTS, NTPHTS_NCGC, NIEHS, EPA, DSSTox, MLSMR, MLSCN, NIH Roadmap, qHTS, NCGC
For `CN(C)c1cccc(O)c1`, the “viability change, negative = cytotoxic” value was -6.57%. In the case of `CCC(C)O` (stereo not given), the “viability change, negative = cytotoxic” value is reported as -3.76%. For `CCNc1ccccc1`, the “viability change, negative = cytotoxic” value was -3.65%. For `O=C(O)c1c(Cl)cccc1Cl`, the “viability change, negative = cytotoxic” value was -13.6%. In the case of `S=C([S-])NCCNC(=S)[S-].[Zn+2]`, the “viability change, negative = cytotoxic” value is reported as -8.78%. In the case of `c1ccsc1`, the “viability change, negative = cytotoxic” value is reported as -0.96%. For `CC(C)(O)C(=O)O`, the “viability change, negative = cytotoxic” value was 5.71%. With `C/C=C1\CC2C=CC1C2` (stereo not given) the “viability change, negative = cytotoxic” value was -2.04%. With `Clc1ccccn1` the “viability change, negative = cytotoxic” value was -15.4%. In the case of `CC/C(C)=N/O`, the “viability change, negative = cytotoxic” value is reported as 0.361%. For `Cc1ccccc1C=O`, the “viability change, negative = cytotoxic” value was -3.19%. With `Cc1ccc(Br)cc1` the “viability change, negative = cytotoxic” value was -6.56%. With `C=CCCCCCC` the “viability change, negative = cytotoxic” value was 0.594%. For `CCN(Cc1ccccc1)c1ccccc1`, the “viability change, negative = cytotoxic” value was 1.95%. With `Nc1ccccc1[N+](=O)[O-]` the “viability change, negative = cytotoxic” value was -4.33%. For `NC(=S)NNC(N)=S`, the “viability change, negative = cytotoxic” value was -5.9%. For `O=[N+]([O-])c1ccccc1CCO`, the “viability change, negative = cytotoxic” value was -20.5%. In the case of `N#CC1(O)CCCCC1`, the “viability change, negative = cytotoxic” value is reported as -4.68%. With `O=[N+]([O-])c1ccc(Cl)cc1Cl` the “viability change, negative = cytotoxic” value was -9.65%. For `C=C(C)C(=O)OC`, the “viability change, negative = cytotoxic” value was -7.24%. With `CC(C)(C)OCC1CO1` (stereo not given) the “viability change, negative = cytotoxic” value was -0.804%. In the case of `Cc1cccc([N+](=O)[O-])c1C(=O)O`, the “viability change, negative = cytotoxic” value is reported as -1.07%. For `Cc1cc(C(=O)O)ccc1[N+](=O)[O-]`, the “viability change, negative = cytotoxic” value was -10.1%. With `O=C1NC(=O)c2cc([N+](=O)[O-])ccc21` the “viability change, negative = cytotoxic” value was -7.96%. In the case of `C=CCOC(=O)CCCCCCCC`, the “viability change, negative = cytotoxic” value is reported as -10.5%. For `CCCOCC(C)OCC(C)O` (stereo not given), the “viability change, negative = cytotoxic” value was -13%. For `Cc1cc(C2(c3cc(C)c(O)cc3C)OS(=O)(=O)c3ccccc32)c(C)cc1O`, the “viability change, negative = cytotoxic” value was -17.1%. In the case of `BrC(Br)C(Br)Br`, the “viability change, negative = cytotoxic” value is reported as -13.2%. For `CCN(CC)c1cccc(O)c1`, the “viability change, negative = cytotoxic” value was -11.1%. For `Nc1cccc(O)c1`, the “viability change, negative = cytotoxic” value was 3.22%. For `CC(=O)Nc1ccc(C)cc1`, the “viability change, negative = cytotoxic” value was -21.3%. For `CCCCC(CC)COCC1CO1` (stereo not given), the “viability change, negative = cytotoxic” value was -12.3%. For `COc1ccc(OC)cc1`, the “viability change, negative = cytotoxic” value was -4.35%. In the case of `FC(F)(F)c1ccccc1Cl`, the “viability change, negative = cytotoxic” value is reported as -11.6%. For `CCCC(C)CO` (stereo not given), the “viability change, negative = cytotoxic” value was -5.01%. With `CCOc1ccc(NC(C)=O)cc1N` the “viability change, negative = cytotoxic” value was -9.77%. For `CCOC(=O)OCC`, the “viability change, negative = cytotoxic” value was -4.16%. For `COC(=O)CCCC(=O)OC`, the “viability change, negative = cytotoxic” value was -1.71%. For `O=[N+]([O-])c1c(Cl)cc(Cl)cc1Cl`, the “viability change, negative = cytotoxic” value was 8.58%. With `Cc1ccco1` the “viability change, negative = cytotoxic” value was -0.661%.
